Source: PubChem BioAssay (EPA / NIEHS)
Activity calls are given as the source filed them. The calls were made as follows: active = hit-call score of the fitted dose curve at least 0.9, where 1 is the maximum; inactive = score below 0.9.

Legend:
[1] = biological target: CCAAT/enhancer-binding protein beta (Homo sapiens) (UniProt P17676); assay: ATG_C_EBP_CIS: Attagene CIS-FACTORIAL HepG2 Assay for human CCAAT/Enhancer Binding Protein (C/EBP) beta (AID 2282927); conditions: HepG2 Attagene cis-factorial transcription factor reporter; actives raise or lower the signal
How it was run: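 HepG2, transient MRTU transfection, 24 h treatment. RT-PCR plus CE fluorescence; DMSO negative control, bidirectional fit.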

[2] = ATG_CMV_CIS: Attagene CIS-FACTORIAL HepG2 Assay for human CMV (Internal Marker) (AID 2282928); conditions: HepG2 CMV promoter reporter, transcription factor profiling; actives raise or lower the signal;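 also: endpoint acts as a background internal control marker rather than a target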
How it was run: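 After transient transfection of HepG2 with reporter transcription units driven by cis-regulatory promoters, cells receive test chemical for 24 h. Labeled reporter amplicons, digested with HpaI, are sized and quantified by capillary electrophoresis against DMSO.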

[3] = ATG_AP_2_CIS: Attagene CIS-FACTORIAL HepG2 Assay for human Activator Protein 2 (AP-2) (AID 2282932); conditions: HepG2 AP-2 cis-reporter, Attagene transcription factor profiling; actives raise or lower the signal
How it was run: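 Multiplexed mRNA reporter assay in HepG2: cis-regulated units report endogenous factor activity after 24 h treatment. Fluorescence from capillary electrophoresis of RT-PCR products gives the signal, with DMSO as baseline.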

[4] = ATG_BRE_CIS: Attagene CIS-FACTORIAL HepG2 Assay for human Bone Morphogenetic Protein (BMP) Response Element (BRE) (AID 2282933); conditions: HepG2 BMP response element reporter, Attagene transcription factor profiling; actives raise or lower the signal
How it was run: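 A HepG2 multiplex reporter system measured inducible reporter mRNA 24 h post-dosing. Detection: RT-PCR, 6-FAM primer extension, HpaI digestion, capillary electrophoresis. Activity fitted bidirectionally relative to DMSO.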

[5] = biological target: Transcription factor E2F1 (Homo sapiens) (UniProt Q01094); assay: ATG_E2F_CIS: Attagene CIS-FACTORIAL HepG2 Assay for human E2F Transcription Factor 1 (AID 2282935); conditions: HepG2 Attagene cis-reporter, E2F reporter RNA transcripts; actives raise or lower the signal
How it was run: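 Measures reporter transcript levels via RT-PCR with capillary electrophoresis detection in HepG2 cells harboring cis-regulated reporter units; 24 h post-dose; bidirectional curve fitting with DMSO as baseline.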

[6] = ATG_E_Box_CIS: Attagene CIS-FACTORIAL HepG2 Assay for human Enhancer Box (E-box) (AID 2282936); conditions: HepG2 E-box cis-reporter transcription, actives raise or lower the signal
How it was run: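 First, HepG2 cells receive multiple cis-regulated reporter constructs by transient transfection. Next, chemicals are applied for 24 h. Finally, reporter mRNA is quantified via RT-PCR and capillary electrophoresis, with DMSO as baseline.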

[7] = ATG_M_61_CIS: Attagene CIS-FACTORIAL HepG2 Assay for M61 Transcription Factor (Internal Marker) (AID 2282937); conditions: HepG2 Attagene CIS-FACTORIAL M61 internal marker reporter; actives raise or lower the signal
How it was run: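 Readout is reporter mRNA by RT-PCR, fluorescent primer extension and capillary electrophoresis, with gain or loss fitted relative to DMSO. Transfected HepG2 cells carrying endogenous-TF-driven cis reporters were exposed to chemicals for 24 hours.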

[8] = ATG_EGR_CIS: Attagene CIS-FACTORIAL HepG2 Assay for human Early Growth Response 1 (EGR1) (AID 2282938); conditions: HepG2 Attagene CIS-FACTORIAL EGR reporter mRNA; actives raise or lower the signal
How it was run: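 After 24 h compound exposure, RNA from reporter-transfected HepG2 cells was reverse-transcribed, PCR-amplified, fluorescently labelled and resolved by capillary electrophoresis. EGR1 reporter transcript changes, up or down, were fitted against DMSO, reflecting endogenous transcription-factor activity.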

[9] = ATG_M_19_CIS: Attagene CIS-FACTORIAL HepG2 Assay for M19 Transcription Factor (Internal Marker) (AID 2282939); conditions: HepG2 Attagene CIS-FACTORIAL M19 internal marker reporter; actives raise or lower the signal
How it was run: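 Chemical-treated HepG2 (24 h) with MRTU constructs; reporter transcripts detected by fluorescent RT-PCR fragment analysis on capillary electrophoresis. Internal background marker, DMSO as baseline.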

[10] = ATG_FoxO_CIS: Attagene CIS-FACTORIAL HepG2 Assay for human Forkhead box O (FoxO) (AID 2282943); conditions: HepG2 Attagene cis-reporter, FoxO element, mRNA; actives raise or lower the signal
How it was run: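 Transfected HepG2 reporter cells exposed to test chemical for 24 h; reporter RNA measured by reverse transcription, PCR and fluorescent capillary electrophoresis; curves fitted for increases and decreases against DMSO.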

[11] = ATG_GATA_CIS: Attagene CIS-FACTORIAL HepG2 Assay for human GATA Binding Protein (AID 2282944); conditions: HepG2 GATA cis-element reporter, Attagene multiplex mRNA; actives raise or lower the signal
How it was run: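 Transfected cis-reporter HepG2 cells were treated with chemicals for 24 hours. Total RNA was then converted to cDNA, amplified with reporter-specific primers and analysed by fluorescent capillary electrophoresis, using DMSO-treated wells as baseline.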

[12] = ATG_GLI_CIS: Attagene CIS-FACTORIAL HepG2 Assay for human Zinc Finger Protein GLI1 (AID 2282945); conditions: HepG2, Attagene cis-factorial reporter mRNA, GLI element; actives raise or lower the signal
How it was run: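 Transiently transfected HepG2 cells report endogenous transcription factor activity via cis-element-driven reporter units. After 24 h compound exposure, reporter mRNA was measured by RT-PCR with capillary electrophoresis; bidirectional fitting against DMSO baseline.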

[13] = ATG_ISRE_CIS: Attagene CIS-FACTORIAL HepG2 Assay for human Interferon Regulatory Factor 1 (IRF1) binding to an Interferon-Stimulated Response Element (ISRE) (AID 2282948); conditions: HepG2 ISRE cis-reporter (Attagene), mRNA transcription readout; actives raise or lower the signal
How it was run: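 Cell-based cis-reporter assay; HepG2; 24 h exposure; reporter mRNA by RT-PCR plus capillary electrophoresis fluorescence; activity in either direction scored relative to DMSO.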

[14] = ATG_M_32_CIS: Attagene CIS-FACTORIAL HepG2 Assay for M32 Transcription Factor (Internal Marker) (AID 2282949); conditions: HepG2 Attagene cis-factorial M32 reporter, mRNA; actives raise or lower the signal;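 also: background control marker of the multiplexed CIS panel rather than a real target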
How it was run: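 Following 24 h chemical exposure of HepG2 cells transiently expressing cis-promoter reporter constructs, reporter transcript levels were determined by RT-PCR with fluorescent labelling and capillary electrophoresis, then fitted bidirectionally against DMSO.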

[15] = ATG_M_06_CIS: Attagene CIS-FACTORIAL HepG2 Assay for M06 Transcription Factor (Internal Marker) (AID 2282950); conditions: HepG2 Attagene CIS-FACTORIAL M06 internal marker reporter; actives raise or lower the signal
How it was run: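 Cells (HepG2, transiently carrying cis-driven reporter units) receive chemical for 24 h before RNA isolation. Reporter cDNA is PCR-amplified, FAM-labelled by primer extension, HpaI-digested and sized on a capillary analyser.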

[16] = ATG_MRE_CIS: Attagene CIS-FACTORIAL HepG2 Assay for human Metal Responsive Element (MRE) (AID 2282954); conditions: HepG2 MRE cis-reporter transcription, Attagene multiplex; actives raise or lower the signal
How it was run: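 Fluorescent reporter fragments separated by capillary electrophoresis give mRNA induction for the MRE unit after 24 h treatment of transfected HepG2 cells. Endogenous transcription-factor activity is read; DMSO serves as negative control and baseline.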

[17] = ATG_PXRE_CIS: Attagene CIS-FACTORIAL HepG2 Assay for human Pregnane X Receptor Element (PXRE) (AID 2282957); conditions: HepG2 Attagene CIS-FACTORIAL PXRE reporter, mRNA; actives raise or lower the signal
How it was run: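 Cells: HepG2, transiently transfected reporter units under cis promoter control. Exposure: 24 h. Detection: reporter mRNA via RT-PCR/CE fluorescence; bidirectional fitting, DMSO-referenced.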

[18] = ATG_Sox_CIS: Attagene CIS-FACTORIAL HepG2 Assay for human SRY-box transcription factor (SOX) (AID 2282960); conditions: HepG2 Attagene cis-factorial SOX reporter, mRNA; actives raise or lower the signal
How it was run: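 Reporter transcripts, measured by RT-PCR and capillary electrophoresis of labelled fragments, report endogenous SOX transcription factor activity. Transiently transfected human HepG2 cells receive chemical for 24 h; changes in either direction are fitted relative to DMSO.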

[19] = biological target: Transcription factor Sp1 (Homo sapiens) (UniProt P08047); assay: ATG_Sp1_CIS: Attagene CIS-FACTORIAL HepG2 Assay for human Specificity Protein 1 (Sp1) (AID 2282961); conditions: HepG2 Sp1 cis-reporter transcription, actives raise or lower the signal
How it was run: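 Read-out is reporter transcript level, measured by RT-PCR and fluorescent capillary electrophoresis after 24 h chemical treatment. System: transiently transfected HepG2 cells reporting endogenous transcription factor activity; gain or loss fitted against DMSO baseline.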

[20] = ATG_SREBP_CIS: Attagene CIS-FACTORIAL HepG2 Assay for human Sterol Regulatory Element Binding (SREBP) (AID 2282962); conditions: HepG2 Attagene cis-factorial SREBP reporter, mRNA; actives raise or lower the signal
How it was run: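 mRNA induction of transfected cis-promoter reporters in HepG2 cells, 24 h post-dose. Detection: RT-PCR with 6-FAM-labelled products, HpaI digest, capillary electrophoresis. DMSO served as negative control and baseline.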

Measured: AC50

Sequence of Transcription factor Sp1 (Homo sapiens) (P08047 whole entry, looked up): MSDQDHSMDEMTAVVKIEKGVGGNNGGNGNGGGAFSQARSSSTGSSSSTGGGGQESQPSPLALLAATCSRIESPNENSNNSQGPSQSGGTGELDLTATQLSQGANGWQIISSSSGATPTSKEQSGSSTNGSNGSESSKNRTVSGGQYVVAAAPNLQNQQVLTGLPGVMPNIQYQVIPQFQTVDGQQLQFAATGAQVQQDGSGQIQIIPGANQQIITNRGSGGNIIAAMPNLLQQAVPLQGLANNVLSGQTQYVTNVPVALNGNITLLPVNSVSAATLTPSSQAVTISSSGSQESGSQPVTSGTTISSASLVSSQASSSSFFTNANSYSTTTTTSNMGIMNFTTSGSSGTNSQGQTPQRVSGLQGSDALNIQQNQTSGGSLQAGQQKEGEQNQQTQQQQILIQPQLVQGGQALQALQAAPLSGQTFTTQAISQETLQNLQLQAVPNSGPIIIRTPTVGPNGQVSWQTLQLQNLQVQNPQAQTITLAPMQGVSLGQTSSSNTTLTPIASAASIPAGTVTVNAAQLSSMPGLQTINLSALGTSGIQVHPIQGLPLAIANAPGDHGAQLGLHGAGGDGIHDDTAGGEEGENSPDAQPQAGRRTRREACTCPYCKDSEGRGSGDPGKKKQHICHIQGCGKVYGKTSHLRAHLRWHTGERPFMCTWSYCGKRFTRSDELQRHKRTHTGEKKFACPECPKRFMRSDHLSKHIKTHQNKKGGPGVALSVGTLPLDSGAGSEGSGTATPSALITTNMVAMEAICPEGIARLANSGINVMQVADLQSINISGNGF
Sequence of CCAAT/enhancer-binding protein beta (Homo sapiens) (P17676 whole entry, looked up): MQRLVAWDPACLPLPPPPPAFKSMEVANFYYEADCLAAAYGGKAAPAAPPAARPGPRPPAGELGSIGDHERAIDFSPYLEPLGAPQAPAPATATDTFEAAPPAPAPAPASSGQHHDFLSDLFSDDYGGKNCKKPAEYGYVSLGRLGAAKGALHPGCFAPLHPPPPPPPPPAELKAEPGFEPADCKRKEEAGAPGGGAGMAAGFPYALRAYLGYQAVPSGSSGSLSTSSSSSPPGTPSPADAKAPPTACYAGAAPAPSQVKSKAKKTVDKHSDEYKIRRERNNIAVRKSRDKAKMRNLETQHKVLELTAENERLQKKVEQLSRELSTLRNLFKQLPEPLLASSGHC
Sequence of Transcription factor E2F1 (Homo sapiens) (Q01094 whole entry, looked up): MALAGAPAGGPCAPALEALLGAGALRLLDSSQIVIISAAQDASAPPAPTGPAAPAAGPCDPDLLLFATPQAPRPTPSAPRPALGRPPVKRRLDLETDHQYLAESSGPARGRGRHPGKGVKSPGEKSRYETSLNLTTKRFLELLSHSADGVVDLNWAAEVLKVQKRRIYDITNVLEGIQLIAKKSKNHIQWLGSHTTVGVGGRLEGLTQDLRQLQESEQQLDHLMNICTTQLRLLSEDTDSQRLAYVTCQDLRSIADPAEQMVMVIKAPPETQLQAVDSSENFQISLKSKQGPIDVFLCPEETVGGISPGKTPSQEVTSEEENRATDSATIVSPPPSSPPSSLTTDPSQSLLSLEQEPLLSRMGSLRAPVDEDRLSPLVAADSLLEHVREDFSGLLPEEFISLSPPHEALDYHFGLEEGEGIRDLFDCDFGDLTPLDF

CN(C)Cc1cc(C(C)(C)C)c(O)c(C(C)(C)C)c1
active: [17] 3.41 µM | [20] 43.1 µM
inactive: all other assays above

CCCOCCC
inactive: all assays above

Oc1ccc(Cl)cc1C1CCCC1
active: [4] 56.6 µM | [8] 54.7 µM | [10] 61.3 µM | [11] 33.4 µM | [12] 43.1 µM | [13] 57.3 µM | [16] 53 µM | [17] 7.76 µM | [18] 37.5 µM | [19] 33.4 µM | [20] 25.6 µM
inactive: [1] | [2] | [3] | [5] | [6] | [7] | [9] | [14] | [15]

CC1=C(CC(=O)O)c2cc(F)ccc2/C1=C\c1ccc(S(C)=O)cc1 (stereo not given)
active: [6] 43.4 µM | [13] 44.9 µM | [17] 5.37 µM
inactive: all other assays above

Cc1cc(C)c(S(=O)(=O)O)cc1N=Nc1cc(S(=O)(=O)O)c2ccccc2c1O
inactive: all assays above

CCCC(=O)OC/C=C(\C)CCC=C(C)C
active: [17] 22.7 µM
inactive: all other assays above

CNC[C@H](O)[C@@H](O)[C@H](O)[C@H](O)CO
active: [17] 26 µM
inactive: all other assays above
